From PubChem BioAssay (NCATS)
“And” between values parts separate entries of the source, which are not always exact repeats. Equal values may be shown once. Results filed as inconclusive are left out. The source made the active and inactive calls. Calls come from the whole dose curve; as a rule, active = well fitted curve in the direction sought with a large enough effect; inconclusive = small, poorly fitted or top-dose-only effect, or another doubt; inactive = no such curve, though single readings can be large; an effect the other way counts as inactive or inconclusive.

How the values were obtained:
[1] = P-glycoprotein substrates identified in KB-8-5-11 adenocarcinoma cell line, qHTS therapeutic library screen (AID 1346987); note: nearly all actives have a fitted effect of over 65% in size; note: potency is the fitted concentration of half-maximal effect; for activity change, negative = cytotoxicity: % is set by controls: 0 for no effect and ±100 for the full control effect
In short: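 Human cervical adenocarcinoma KB-8-5-11 cells, selected in colchicine to over-express P-gp and assayed without it, were exposed for 72 h to titrated compounds. An ATP-based luminescent viability signal gave AC50.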

[2] = Primary qHTS for inhibitors of nuclear receptor binding SET domain protein 2 (NSD2) in an isogenic RCH-ACV NSD2 p.E1099K mutant (9B) (AID 1645876); note: nearly all actives have a fitted effect of over 70% in size; note: potency is the fitted concentration of half-maximal effect
[3] = Primary qHTS for inhibitors of nuclear receptor binding SET domain protein 2 (NSD2) in an RCH-ACV wild type WT cells (2C) (AID 1645877); note: nearly all actives have a fitted effect of over 70% in size; note: potency is the fitted concentration of half-maximal effect
[4] = molecular target: Glutathione peroxidase 1 (Homo sapiens) (UniProt P07203); assay: Primary qHTS Assay for Inhibitors of Recombinant Selenoprotein Glutathione Peroxidase 1 (GPX1) (AID 1845191); note: nearly all actives have a fitted effect of over 65% in size; for activity, negative = inhibition: % is set by controls: 0 for no effect and ±100 for the full control effect
In short: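 GPX1 10 nM, GR 100 nM, GSH 1 mM, NADPH 0.5 mM, CHP 0.5 mM (final). 30-min cpd preincubation, RT. Ex340/Em450 read t=0, t=15 min.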

[5] = molecular target: Phospholipid hydroperoxide glutathione peroxidase GPX4 (Homo sapiens) (UniProt P36969); assay: Primary qHTS Assay for Inhibitors of Recombinant Selenoprotein Glutathione Peroxidase 4 (GPX4) (AID 1845192); note: nearly all actives have a fitted effect of over 65% in size
In short: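 qHTS, GR-coupled: GPX4 200 nM + cpd 30 min RT → GSH 1 mM, NADPH 0.5 mM, GR 100 nM → CHP 0.5 mM start; fluor 340/450 at t0 and t15 min; no-enzyme wells as control.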

[6] = molecular target: Luciferin 4-monooxygenase (Photinus pyralis) (UniProt P08659); assay: Primary firefly luciferase (FLuc) qHTS assay for identification of artifact compounds. (AID 1845220); settings: outcome: dose series up to 54.1 µM unless noted; note: nearly all actives have a fitted effect of over 60% in size
In short: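 In this counter-screen for luciferase artifacts, test compounds met substrate (10 uM each luciferin and ATP) before 10 nM enzyme started the reaction. Light output was measured 5 min later.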

[7] = system: Nanoluciferase (engineered Oplophorus gracilirostris luciferase); assay: Primary Nanoluciferase (NLuc) qHTS assay for identification of artifact compounds. (AID 1845222);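 note: NLuc secreted into diluted conditioned medium of S16 cells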
In short: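 Using secreted nanoluciferase in S16 culture medium (0.22 um filtered, 1:55 dilution), compounds were preincubated 15 min at RT. Signal was generated with Nano-Glo reagent (1:100) over 5 min.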

CRL-7250 = normal cell line; assay: Cytotoxic Profiling of Annotated Libraries Using Quantitative High-Throughput Screening (AID 1296008); settings: Five cell lines viability, CellTiter-Glo ATP luminescence, 48-72 h; max response: hits give low values; note: nearly all actives have a fitted effect of over 60% in size; note: potency is the fitted concentration of half-maximal effect; for max response: % is set by controls: 0 for no effect and ±100 for the full control effect
In short: (§1)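 Compounds were pin-transferred onto cells and incubated 48 or 72 hr at 37 degree Celsius, 95% humidity. CellTiter-Glo was added, plates sat 10 min at room temperature, then ATP-coupled luminescence was imaged as the viability read-out.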

HEK293 = assay: as above; settings: Five cell lines viability, CellTiter-Glo ATP luminescence, 48-72 h; max response: hits give low values
In short: as §1

HaCat = assay: as above; settings: Five cell lines viability, CellTiter-Glo ATP luminescence, 48-72 h; max response: hits give low values
In short: as §1

NIH3T3 = assay: as above; settings: Five cell lines viability, CellTiter-Glo ATP luminescence, 48-72 h; max response: hits give low values
In short: as §1

C33A = assay: Primary qHTS to identify gynecologic anti-cancer compounds using libraries of approved drugs and bioactive compounds (AID 1345084); settings: Gynecologic cancer cell panel viability, ATPlite luminescence, 48 h; series mostly up to 57.5 µM; note: nearly all actives have a fitted effect of over 55% in size; note: potency is the fitted concentration of half-maximal effect; for activity change, negative = cytotoxicity: % is set by controls: 0 for no effect and ±100 for the full control effect
In short: (§2)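 Luminescence from the ATPlite ATP-monitoring reagent indicates viable cell number; lower signal means cytotoxicity. Cells received compound 16 h after seeding and were exposed for 48 h across five concentrations.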

CASKI = assay: as above; settings: Gynecologic cancer cell panel viability, ATPlite luminescence, 48 h; series mostly up to 57.5 µM
In short: as §2

Es-2 = assay: as above; settings: Gynecologic cancer cell panel viability, ATPlite luminescence, 48 h; series mostly up to 57.5 µM
In short: as §2

HeLa = assay: as above; settings: Gynecologic cancer cell panel viability, ATPlite luminescence, 48 h; series mostly up to 57.5 µM
In short: as §2

Hek293T = assay: as above; settings: Gynecologic cancer cell panel viability, ATPlite luminescence, 48 h, control line for the selectivity index; series mostly up to 57.5 µM
In short: as §2

OV90 = assay: as above; settings: Gynecologic cancer cell panel viability, ATPlite luminescence, 48 h; series mostly up to 57.5 µM
In short: as §2

PA-1 = assay: as above; settings: Gynecologic cancer cell panel viability, ATPlite luminescence, 48 h; series mostly up to 57.5 µM
In short: as §2

Tov-21-G = assay: as above; settings: Gynecologic cancer cell panel viability, ATPlite luminescence, 48 h; series mostly up to 57.5 µM
In short: as §2

Tov112D = assay: as above; settings: Gynecologic cancer cell panel viability, ATPlite luminescence, 48 h; series mostly up to 57.5 µM
In short: as §2

Sequence of Glutathione peroxidase 1 (Homo sapiens) (P07203 whole entry, looked up): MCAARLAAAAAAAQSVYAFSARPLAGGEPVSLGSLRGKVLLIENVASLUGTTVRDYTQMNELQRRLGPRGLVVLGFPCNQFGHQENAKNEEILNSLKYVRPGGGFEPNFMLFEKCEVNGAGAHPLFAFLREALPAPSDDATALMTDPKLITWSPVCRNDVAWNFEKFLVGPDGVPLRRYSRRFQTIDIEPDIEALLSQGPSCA
Sequence of Phospholipid hydroperoxide glutathione peroxidase GPX4 (Homo sapiens) (P36969 whole entry, looked up): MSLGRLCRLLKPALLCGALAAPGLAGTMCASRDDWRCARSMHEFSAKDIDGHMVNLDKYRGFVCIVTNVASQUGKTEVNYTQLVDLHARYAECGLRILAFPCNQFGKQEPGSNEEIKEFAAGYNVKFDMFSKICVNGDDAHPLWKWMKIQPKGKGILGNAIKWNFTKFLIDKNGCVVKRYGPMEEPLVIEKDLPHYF

C[C@]12CCC(=O)C=C1CC[C@@H]1[C@@H]2[C@@H](O)C[C@]2(C)C(=O)CC[C@@H]12
inactive: Potency [1] | Potency [2] | Potency [3] | Potency [4] | Potency [5] | outcome [6] | Potency [7] | outcome (CRL-7250) | max response (HEK293) -2.71% | max response (HaCat) -8.66% | max response (NIH3T3) 2.17% | Potency (C33A) | Potency (CASKI) | Potency (Es-2) | Potency (HeLa) | Potency (Hek293T) | Potency (OV90) | Potency (PA-1) | Potency (Tov-21-G) | Potency (Tov112D)

C[C@H]1O[C@@H](O[C@H]2CC[C@]3(CO)C4CC[C@]5(C)[C@@H](C6=CC(=O)OC6)CC[C@]5(O)[C@@H]4CC[C@H]3C2)[C@H](O)[C@H](O)[C@@H]1O[C@@H]1O[C@H](CO)[C@@H](O)[C@H](O)[C@H]1O (stereo partly specified)
inactive: Potency [4] | Potency [5] | outcome [6] | Potency [7] | max response (NIH3T3) -2.67%
active: Potency [1] 862 nM | Potency [2] 608 nM | Potency [3] 1.08 µM | Potency (CRL-7250) 1220 nM | Potency (HEK293) 1530 nM | Potency (HaCat) 5440 nM | Potency (C33A) 1120 nM | Potency (CASKI) 6310 nM | Potency (Es-2) 3550 nM | Potency (HeLa) 3160 nM | Potency (Hek293T) 3160 nM | Potency (PA-1) 3160 nM | Potency (Tov-21-G) 2820 nM | Potency (Tov112D) 1120 nM

C[C@]12CC[C@H](O)C[C@@H]1CC[C@@H]1[C@@H]2CC[C@]2(C)C(=O)CC[C@@H]12
inactive: Potency [1] | Potency [2] | Potency [3] | Potency [4] | Potency [5] | Potency [7] | max response (CRL-7250) -5.26% | max response (HEK293) -15.1% | max response (NIH3T3) -0.109% | Potency (C33A) | Potency (CASKI) | Potency (Es-2) | Potency (HeLa) | Potency (Hek293T) | Potency (OV90) | Potency (PA-1) | Potency (Tov-21-G) | Potency (Tov112D)

N#Cc1cn([C@@H]2O[C@H](CO)[C@H](O)[C@@H]2O)c2ncnc(N)c12
inactive: Potency [4] | Potency [5] | outcome [6] | Potency [7]
active: Potency [1] 20.6 nM | Potency [2] 12.9 nM | Potency [3] 0.0073 µM | Potency (CRL-7250) 58 nM | Potency (HEK293) 46.1 nM | Potency (HaCat) 92 nM | Potency (CASKI) 282 nM | Potency (Tov112D) 316 nM

C[C@H]1CCC/C=C/C2C[C@H](O)C[C@H]2[C@H](O)/C=C/C(=O)O1 (stereo partly specified)
active: Potency [1] 184 nM | Potency [2] 163 nM and 332 nM | Potency [3] 163 nM and 417 nM | Potency (CRL-7250) 51.7 nM | Potency (HEK293) 580 nM | Potency (HaCat) 184 nM | Potency (NIH3T3) 5170 nM | Potency (C33A) 631 nM | Potency (CASKI) 1000 nM | Potency (Es-2) 316 nM | Potency (HeLa) 355 nM | Potency (Hek293T) 891 nM | Potency (OV90) 316 nM | Potency (PA-1) 316 nM | Potency (Tov-21-G) 1000 nM | Potency (Tov112D) 891 nM
inactive: Potency [4] | Potency [5] | outcome [6] | Potency [7]

CCCCN1[C@@H]2CC[C@H]1CC(OC(c1ccc(F)cc1)c1ccc(F)cc1)C2 (stereo partly specified)
inactive: Potency [4] | Potency [5] | outcome [6] | Potency [7] | max response (CRL-7250) -21.5% | max response (HaCat) -29% | Potency (HeLa) | Potency (Tov-21-G)
active: Potency [1] 18400 nM | Potency [2] 12900 nM | Potency [3] 9.16 µM | Potency (HEK293) 23100 nM | Potency (C33A) 22400 nM | Potency (OV90) 12600 nM | Potency (PA-1) 14100 nM

C[C@@H]1C[C@@H](O)[C@]2(O)O[C@@H]3C[C@@]4(C=O)C(CC[C@@H]5C4CC[C@]4(C)[C@@H](C6=CC(=O)OC6)CC[C@]54O)C[C@H]3O[C@@H]2O1 (stereo partly specified)
inactive: Potency [4] | Potency [5] | outcome [6] inactive [at 25.7 µM] | Potency [7] | Potency (C33A)
active: Potency [1] 63.2 nM | Potency [2] 56.3 nM | Potency [3] 0.0796 µM | Potency (CRL-7250) 35.5 nM | Potency (HEK293) 44.7 nM | Potency (HaCat) 252 nM

Cc1cccc(NC(=O)N[C@H]2CN(C)c3ccccc3C(c3ccccc3)=N2)c1
active: Potency [3] 14.5 µM
inactive: Potency [4] | Potency [5] | outcome [6] | max response (CRL-7250) -1.7% | max response (HEK293) -2.16% | outcome (HaCat) | max response (NIH3T3) -5.29% | Potency (C33A) | Potency (CASKI) | Potency (Es-2) | Potency (HeLa) | Potency (Hek293T) | Potency (OV90) | Potency (PA-1) | Potency (Tov-21-G) | Potency (Tov112D)

C[C@@H]1C[C@@H](O)[C@]2(O)O[C@@H]3C[C@@]4(C=O)C(CC[C@@H]5C4CC[C@]4(C)[C@@](O)(C6=CC(=O)OC6)CC[C@]54O)C[C@H]3OC2O1 (stereo partly specified)
inactive: Potency [4] | Potency [5] | Potency [7] | max response (NIH3T3) -15.7%
active: Potency [1] 1590 nM | Potency [2] 709 nM | Potency [3] 1.12 µM | Potency (CRL-7250) 796 nM | Potency (HEK293) 1120 nM | Potency (HaCat) 5020 nM | Potency (C33A) 2820 nM | Potency (Es-2) 3550 nM | Potency (HeLa) 3980 nM | Potency (Hek293T) 3160 nM | Potency (Tov-21-G) 1780 nM | Potency (Tov112D) 891 nM

Nc1ncnc2c1ncn2[C@@H]1O[C@@H]2COP(O)(=S)O[C@H]2[C@H]1O (stereo partly specified)
inactive: activity change, negative = cytotoxicity [1] 2.93% [at 9.29 µM] | outcome [2] inactive [at 9.23 µM] | outcome [3] inactive [at 9.23 µM] | outcome [4] inactive [at 9.52 µM] | outcome [5] inactive [at 9.73 µM] | activity, negative = inhibition [7] 0.0656% [at 11.6 µM] | max response (CRL-7250) 1.79% | outcome (HEK293) | max response (NIH3T3) 4.38% | activity change, negative = cytotoxicity (C33A) 2.33% [at 11.6 µM] | activity change, negative = cytotoxicity (CASKI) -3.97% [at 11.6 µM] | activity change, negative = cytotoxicity (Es-2) 5.19% [at 11.6 µM] | activity change, negative = cytotoxicity (HeLa) 5.24% [at 11.6 µM] | activity change, negative = cytotoxicity (Hek293T) 0.669% [at 11.6 µM] | activity change, negative = cytotoxicity (OV90) 0.349% [at 11.6 µM] | activity change, negative = cytotoxicity (PA-1) 15.5% [at 11.6 µM] | activity change, negative = cytotoxicity (Tov-21-G) 2.4% [at 11.6 µM] | activity change, negative = cytotoxicity (Tov112D) 7.56% [at 11.6 µM]
